Source: PubChem BioAssay (National Center for Advancing Translational Sciences (NCATS))
FEN1 inh = human FEN1 inhibition; Recombinant FEN1 flap cleavage, fluorescence, 15 min; Potency, µM (series often up to 114 µM), actives largely listed as inhibitors; hit rate 0.35% among 390,000; AID 588795; note: nearly all actives have a fitted effect of over 65% in size
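With each library titrated from low to high concentration, compounds met 10 nM FEN1 for 15 min at room temperature before 50 nM substrate was added; readings at 0 and 15 min fed four-parameter Hill curve fits.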
RECQ1 inh-1 = inhibitors of human RECQ1 DNA helicase; P46063; RECQ1 DNA unwinding, red fluorescence kinetic read; Potency, µM (top dose mostly 57.3 µM), actives largely listed as inhibitors; hit rate 0.54% among 240,000; AID 2549; note: nearly all actives have a fitted effect of over 30% in size
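RECQ1T1 50 nM; forked duplex (20 bp + 30-nt ss tails) 200 nM, ATP 2 mM final; pH 8.0, 2 mM MgCl2, 2.5 ug/ml poly(dI-dC); 15 min compound preincubation; discontinuous kinetic read over 2 h at RT.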
APEX1 inh = blocks human APE1 abasic DNA cleavage. hit rate 0.35% among 350,000. Potency, µM (top dose mostly 65.8 µM), usual class: inhibitors. recombinant APE1, TAMRA/BHQ-2 abasic DNA cleavage fluorescence; note: nearly all actives have a fitted effect of over 55% in size
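Step 1: APE1 (0.75 nM) with compound, 15 min RT. Step 2: add 50 nM fluorophore/quencher THF duplex. Step 3: three fluorescence reads 60 s apart (525/598 nm); read 3 minus read 1 = reaction progress.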
Tb PGK inh = inhibitors of T. brucei phosphoglycerate kinase. hit rate 0.043% among 380,000. PGK/GAPDH coupled, Kinase-Glo luminescence, 60 min. Potency, µM (titrated, usually from 57.5 µM), usual class: inhibitors. P07378. AID 602233; note: nearly all actives have a fitted effect of over 60% in size
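Luminescent ATP detection (Kinase-Glo Plus) follows a 60-minute room-temperature incubation, with wells lacking PGK as controls. Buffer: 100 mM TEA (pH 7.6), 5 mM MgCl2, 0.01% Tween-20. Coupling enzyme GAPDH (100 nM final) supplies unstable 1,3-BPG in-well.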
BLM helicase inh = Bloom syndrome helicase (human) inhibition; recombinant BLM DNA unwinding, fluorescence dequenching; Potency, µM (series often up to 56.1 µM), most hits filed as inhibitors; hit rate 0.2% among 350,000; note: nearly all actives have a fitted effect of over 35% in size
GLS inh = inhibitors of human glutaminase (GLS); hit rate 0.21% among 410,000; Potency, µM (top dose mostly 45.5 µM), actives largely listed as inhibitors; O94925; GLS enzymatic activity, qHTS titration; AID 624170
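hKGA in 45 mM KH2PO4 (pH 8.2), 0.02% Tween-20 with compound, then 1mM L-Glutamine (stock as added) plus glutamate oxidase/HRP/Amplex red coupling mix. Fluorescence read initially and after 30 min at RT; signal change reflects glutamate formation.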
RECQ1 inh conf = confirmation of human RECQ1 helicase inhibitors; shares compounds with RECQ1 inh-1; RECQ1 helicase DNA unwinding, fluorescence; Potency, µM (highest dose often 229 µM), most hits filed as inhibitors; hit rate 28% among 610; AID 2708; note: nearly all actives have a fitted effect of over 45% in size
ADP FP counter = displaces ADP in a fluorescence polarization counter-screen for RECQ1 hits | shares compounds with RECQ1 inh-1 | ADP fluorescence polarization displacement counterscreen | Potency, µM (highest dose often 228 µM), usual class: inhibitors | hit rate 27% among 530; note: nearly all actives have a fitted effect of over 45% in size
RECQ1 inh-2 = blocks human RECQ1 DNA unwinding | recombinant RECQ1 DNA unwinding, red fluorescence | Potency, µM (titrated, usually from 119 µM), actives largely listed as inhibitors | hit rate 15% among 1,100 | shares compounds with RECQ1 inh-1; note: nearly all actives have a fitted effect of over 50% in size
Numbers stand for hits; n = inactive; u = inconclusive; x = not tested or not shown; [ ] = another dose, or the depositor's remark. In the library only some 0.86% were active in any assay of this set; here they are far more common. Calls come from the whole dose curve; as a rule, active = well fitted curve in the direction sought with a large enough effect; inconclusive = small, poorly fitted or top-dose-only effect, or another doubt; inactive = no such curve, though single readings can be large; an effect the other way counts as inactive or inconclusive.

SMILES	FEN1 inh	RECQ1 inh-1	APEX1 inh	Tb PGK inh	BLM helicase inh	GLS inh	RECQ1 inh conf	ADP FP counter	others
Nc1ccc(/C=C/c2nc3ccccc3s2)cc1	n	x	x	x	x	x	x	x
C=C1C=C(C)n2ncc(C(=O)Nc3ccc(C)cn3)c2N1	n	x	x	x	x	x	x	x
O=c1c2ccccc2sn1-c1cc(S(=O)(=O)N2CCOCC2)ccc1N1CCCC1	n	n	n	n	n	u	x	x
Cc1nn(CC(=O)NC2C(=O)N3C(C(=O)O)=C(CSc4nnnn4C)CSC23)cc1Br (stereo unspecified)	n	n	u	n	n	n	n	u
Cc1cc(C)n2c(SCC(=O)Nc3c(C)n(C)n(-c4ccccc4)c3=O)nnc2n1	n	n	n	n	n	n	n	n
COc1ccc(C(=O)Nc2nc3c(s2)CCc2cc(OC)ccc2-3)cc1	n	x	x	x	n	n	x	x
CC1/C=C/C=C/C=C/C=C/C=C/C=C/C=C/C(OC2OC(C)C(O)C(N)C2O)CC2O[C@@](O)(CC(O)CC(O)C(O)CCC(O)CC(O)CC(=O)OC(C)[C@H](C)C1O)CC(O)C2C(=O)O (stereo partly specified)	x	20µM	n	x	n	x	u	n
Nc1nonc1-c1nc2ccccc2n1CC(=O)Nc1ccccc1C(=O)O	n	x	x	n	n	n	x	x
CCc1ccc(NC(=O)CSc2nc3ccsc3c(=O)n2CCCCCC(=O)O)cc1	n	n	n	n	n	n	n	n
O=[N+]([O-])c1ccc(-c2cnc(SCc3ccccc3Cl)[nH]2)cc1	n	u	n	n	n	n	x	x	RECQ1 inh-2=n
COc1ccc(-c2nn(C)c3sc(C(=O)NCc4ccco4)cc23)cc1OC	n	n	n	n	n	n	x	x
O=C(O)CCCCCNC(=O)CCn1cnc2ccccc2c1=O	n	n	n	n	n	n	n	n
COC(=O)C1=C(C)N2C(=O)CSC2=NC1c1ccc2c(c1)OCO2 (stereo unspecified)	n	u	n	n	n	n	x	x	RECQ1 inh-2=n
CC(=O)O[C@@H]1C(=O)O[C@H]2[C@@H]1OC(=O)[C@@H]2OC(C)=O	x	x	x	x	x	n	x	x
O=C(C[C@H]1C/C=C\C[C@H](NC(=O)OCC2c3ccccc3-c3ccccc32)C(=O)OC[C@H]2CCCN2C1=O)NCCO	n	x	u	n	x	n	x	x
C=CC[C@@H]1C=C[C@H](O/N=C/c2ccc(C(=O)N3[C@H](c4ccc(C)cc4)[C@@H](C)CC[C@H]3C(=O)OC)cc2)[C@@H](CO)O1	x	u	n	x	n	x	x	x	RECQ1 inh-2=n
COc1ccc(C(=O)Nc2nc(-c3ccc([N+](=O)[O-])cc3)c(-c3ccc(OC)cc3)s2)cc1	n	u	n	n	n	n	x	x	RECQ1 inh-2=n
CCC1=NN2C(=N)/C(=C/c3cc(C)n(Cc4ccccc4)c3C)C(=O)N=C2S1	n	n	n	n	n	n	x	x
O=[N+]([O-])c1ccc(/C=N/N=C/c2ccc([N+](=O)[O-])o2)o1	n	n	u	n	n	n	x	x
c1ccc2c(Nc3ccc4c(c3)OCCO4)c3c(nc2c1)CCC3	n	u	n	x	n	n	x	x	RECQ1 inh-2=n
NCCCC[C@H](NC(=O)[C@@H](Cc1ccccc1)NC(=O)[C@H](Cc1c[nH]c2ccccc12)NC(=O)[C@@H](CCCCN)NC(=O)[C@@H](Cc1c[nH]c2ccccc12)NC(=O)[C@@H](N)Cc1cnc[nH]1)C(N)=O	x	n	n	x	n	x	x	x
O=C1Nc2ccccc2SC(c2ccccc2)C1O (stereo unspecified)	u	32µM	u	n	n	n	x	x	RECQ1 inh-2=u
Oc1cccc2c(CC(O)c3c[nH]c4ccccc34)ccnc12 (stereo unspecified)	n	x	x	x	x	x	x	x
O=C(COc1ccccc1Cl)Nc1ccc(Cl)c(-c2nc3ccccc3o2)c1	n	x	x	n	n	n	x	x
CCCc1nc2ccccc2c(C(=O)OCC(=O)Nc2c(C)n(C)n(-c3ccccc3)c2=O)c1CC	n	n	n	n	n	n	n	n
SMILES	FEN1 inh	RECQ1 inh-1	APEX1 inh	Tb PGK inh	BLM helicase inh	GLS inh	RECQ1 inh conf	ADP FP counter	others
Cc1ccc(Cn2c(C(=O)O)c(CNCc3cccs3)c3ccc(C)cc32)cc1	n	x	x	n	n	n	x	x
CC1CC1C(=O)Nc1nc(-c2cccs2)c(-c2cccs2)s1 (stereo unspecified)	n	32µM	n	n	u	n	x	x	RECQ1 inh-2=u
Nc1ccc(C(=O)Nc2ccc(Nc3ccncc3)cc2)cc1	n	n	u	n	n	n	x	x
COc1ccc2c(c1)O/C(=C\c1ccco1)C2=O	n	u	u	n	n	n	x	x	RECQ1 inh-2=n
COc1ccc2nc3cc(Cl)ccc3c(Nc3cc(C(C)C)c(O)cc3C)c2c1	n	n	n	n	n	n	x	x
Cc1ccc2nc(-c3ccc(C)c(NC(=O)COc4ccc(Br)cc4)c3)oc2c1	n	x	x	x	x	x	x	x
Cc1cc(/C=C/c2ccc3cc(N(C)C)ccc3[n+]2C)c(C)n1-c1ccccc1	x	25µM	u	x	n	x	n	40µM
CCN1/C(=C/c2cc[n+](CCCS(=O)(=O)[O-])c3ccccc23)Sc2ccccc21	u	u	u	n	n	n	x	x	RECQ1 inh-2=56µM
Cc1ccc2nc(NCCN)c3ncc(C)n3c2c1	x	n	u	x	n	x	x	x
c1ccc(N=c2nc(-c3ccccc3)n(-c3ccccc3)s2)cc1	n	x	x	x	x	x	x	x
CC[n+]1c(/C=C/Nc2ccccc2)sc2ccccc21	n	n	n	n	n	n	x	x
C=CCc1cccc(/C=N/NC(=O)CN2CCN(Cc3ccccc3)CC2)c1O	x	22µM	n	x	n	x	u	11µM
CCC1CN(C(=O)N2CCC(C(=O)NCCC3=CCCCC3)CC2)c2ccccc2O1 (stereo unspecified)	n	x	x	n	n	n	x	x
CCC(=Nc1ccc(N)cc1)C1=C(O)C(C(=O)OC)C(C)(C)CC1=O (stereo unspecified)	n	u	u	n	u	n	x	x	RECQ1 inh-2=n
CCCC1=C/C(=C/c2ccc(-c3ccccc3OC)o2)C(=O)O1	n	22µM	n	n	n	n	u	x
CC(=O)c1c(C)oc2c1cc(NS(=O)(=O)c1ccc(Br)cc1)c1ccccc12	n	x	x	n	n	n	x	x
Cc1ccc(/C(=C\CN2CCCC2)c2cccc(/C=C/C(=O)O)n2)cc1	x	x	x	x	x	n	x	x
Cn1nc(-c2ccncc2)nc2c(=O)n(C)c(=O)nc1-2	n	x	x	x	x	x	x	x
COc1ccc(OC)c(S(=O)(=O)Nc2cccc3ccccc23)c1	n	x	x	n	x	n	x	x
Cc1c(C)c2c(c(C)c1OC(=O)CCC(=O)OCCO)CC[C@](C)(CCC[C@H](C)CCC[C@H](C)CCCC(C)C)O2	x	x	x	x	x	n	x	x
CCCC(=O)OCc1cnc(C)c2oc(=O)c(C(=O)Nc3cccc(C(F)(F)F)c3)cc12	n	x	x	n	n	n	x	x
